For 8 molecules, growth results are on record in PubChem BioAssay (NCI).

Some test systems named below: NCI-H23 lung; NCI-H460 lung; 786-0 renal; DU-145 prostate; MDA-MB-231 breast; SF-268 CNS; SF-539 CNS; M14 melanoma; SNB-75 CNS; PC-3 prostate; UACC-62 melanoma; SK-MEL-28 melanoma; ACHN renal; OVCAR-5 ovarian; OVCAR-3 ovarian; NCI/ADR-RES ovarian; SW-620 colon; MCF7 breast; HCT-116 colon; KM12 colon.
What all share (assay): NCI-60 one-dose screen, 48 h (100 = growth as untreated, 0 = no growth, -100 = all killed)
What all share (settings): 10 µM unless noted

SMILES strings stand for the structures. Compounds without any hit were thinned out: in the full panel of roughly 83,000, 20% have a hit.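 48-hour exposure, single concentration, 96-well plates; percent growth endpoint where 0 means no net growth. Active: below 10.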 A number with no mark means an inactive call. Calls of active or inactive are those of the source.

As to `CC1(C)N=C(N)N=C(N)N1c1ccc(CNC(=O)Nc2ccc(S(=O)(=O)F)c(Cl)c2)c(Cl)c1`, the growth is 31.1% in the test with NCI-H23 lung; 7.59% (active) in the test on NCI-H460 lung; 30.8% in the test on 786-0 renal; 31.7% in the test with DU-145 prostate; 60.8% in the test on MDA-MB-231 breast; 26.5% with SF-268 CNS. For the same molecule, the growth with SF-539 CNS is 24.9%; with M14 melanoma it was 29.4%; in the test on SNB-75 CNS it was 69.2%; with PC-3 prostate, 4.03% (active); in the test with UACC-62 melanoma, 23.9%; with SK-MEL-28 melanoma, 48.6%. Also, the growth in the test with ACHN renal was 52.9%; in the test with OVCAR-5 ovarian, 26.4%; in the test on OVCAR-3 ovarian it was 48.9%; in the test with NCI/ADR-RES ovarian, 103%; in the test with SW-620 colon it was 12.5%; with MCF7 breast, 1.42% (active). The growth in the test on HCT-116 colon was 10.1%; in the test with KM12 colon it was 21.2%.

In the case of `Cc1cc(C)nc(C)c1.[Cl][Hg][Cl]`, the growth in the test with NCI-H23 lung was 98.9%; in the test with NCI-H460 lung, 101%; in the test on 786-0 renal, 104%; in the test on DU-145 prostate it was 102%; with MDA-MB-231 breast, 118%; with SF-268 CNS, 102%. The growth in the test with SF-539 CNS is 103%; with M14 melanoma it was 97.3%; in the test on SNB-75 CNS, 96%; in the test on PC-3 prostate, 95.4%; with UACC-62 melanoma, 95%; in the test on SK-MEL-28 melanoma, 94%. The growth with ACHN renal is 101%; with OVCAR-5 ovarian it was 114%; with OVCAR-3 ovarian, 108%; with NCI/ADR-RES ovarian, 102%; in the test on SW-620 colon, 105%; in the test with MCF7 breast it was 82.7%. The growth in the test with HCT-116 colon is 108%; in the test on KM12 colon, 96.2%.

With `CC1(C)CC(=O)CC(C)(C)N1N=O`, the growth in the test on NCI-H23 lung was 102%; in the test on NCI-H460 lung it was 114%; in the test with 786-0 renal, 109%; with DU-145 prostate, 107%; in the test with MDA-MB-231 breast, 109%; with SF-268 CNS, 106%. Further, the growth was 94.3% in the test with SF-539 CNS; 102% in the test on M14 melanoma; 78.7% in the test on SNB-75 CNS; 104% with UACC-62 melanoma; 109% in the test on SK-MEL-28 melanoma; 103% in the test on ACHN renal. Further, the growth in the test on OVCAR-5 ovarian was 104%; in the test with OVCAR-3 ovarian it was 101%; with NCI/ADR-RES ovarian, 100%; in the test on MCF7 breast, 97.9%; with HCT-116 colon, 96.3%; with KM12 colon it was 99.1%.

On to `CN1CC2CCC(C1)C2=O`, for which the growth in the test with NCI-H23 lung is 106%; in the test with NCI-H460 lung, 104%; in the test on 786-0 renal, 97.1%; in the test on DU-145 prostate it was 115%; in the test on MDA-MB-231 breast it was 124%; in the test with SF-268 CNS it was 106%. The growth with SF-539 CNS was 105%; with M14 melanoma, 98.2%; in the test with SNB-75 CNS it was 89.3%; in the test on PC-3 prostate, 92.9%; with UACC-62 melanoma, 110%; with SK-MEL-28 melanoma, 113%. Further, the growth in the test on ACHN renal is 102%; in the test with OVCAR-5 ovarian it was 103%; with OVCAR-3 ovarian, 106%; in the test with NCI/ADR-RES ovarian, 106%; in the test on SW-620 colon, 104%; with MCF7 breast, 102%. In addition, the growth is 95.4% with HCT-116 colon and 115% with KM12 colon.

Turning to `CO[C@@H](c1ccccc1Cl)[C@H](C)OC(N)=O`, the growth is 93.7% in the test on NCI-H23 lung; 105% with NCI-H460 lung; 98.7% in the test with 786-0 renal; 106% with DU-145 prostate; 102% with MDA-MB-231 breast; 97.4% with SF-268 CNS. The growth with SF-539 CNS is 96.6%; with M14 melanoma, 89.9%; with SNB-75 CNS, 70.8%; in the test with PC-3 prostate it was 98.1%; with UACC-62 melanoma, 93.1%; in the test on SK-MEL-28 melanoma, 102%. Moreover, the growth with ACHN renal was 99.6%; with OVCAR-5 ovarian, 91.5%; in the test with OVCAR-3 ovarian, 111%; in the test with NCI/ADR-RES ovarian, 103%; in the test with SW-620 colon it was 100%; in the test on MCF7 breast, 102%. For the same molecule, the results for the growth with HCT-116 colon and in the test on KM12 colon were 97.2% and 109%, respectively.

Regarding `NC(=O)NC(=O)CI`, the growth is 95.5% in the test on NCI-H23 lung; 106% with NCI-H460 lung; 88% in the test on 786-0 renal; 101% in the test with DU-145 prostate; 94.9% in the test with MDA-MB-231 breast; 101% in the test on SF-268 CNS. The growth in the test with SF-539 CNS was 109%; in the test with M14 melanoma it was 88.7%; in the test on SNB-75 CNS, 106%; in the test on PC-3 prostate it was 98.5%; in the test on UACC-62 melanoma, 86.7%; in the test with SK-MEL-28 melanoma, 89.5%. Moreover, the growth in the test on ACHN renal is 84.7%; in the test with OVCAR-5 ovarian it was 114%; with OVCAR-3 ovarian, 102%; in the test with NCI/ADR-RES ovarian it was 99.4%; with SW-620 colon it was 27.6%; in the test with MCF7 breast it was 94.3%. In addition, the growth is 36.8% in the test on HCT-116 colon and 107% in the test on KM12 colon.

For `O=C(O)CC(Br)C(=O)CBr` (stereo not drawn), the growth was 108% in the test with NCI-H23 lung; 108% in the test with NCI-H460 lung; 99.1% in the test on 786-0 renal; 111% in the test with DU-145 prostate; 98.2% in the test on MDA-MB-231 breast; 106% with SF-268 CNS. Also, the growth in the test on SF-539 CNS is 95.3%; in the test with M14 melanoma, 103%; with SNB-75 CNS, 93.5%; with PC-3 prostate, 98.7%; in the test on UACC-62 melanoma, 102%; in the test on SK-MEL-28 melanoma, 102%. Further, the growth with ACHN renal is 99%; in the test with OVCAR-5 ovarian it was 106%; with OVCAR-3 ovarian, 114%; in the test with NCI/ADR-RES ovarian, 111%; in the test with SW-620 colon, 103%; in the test with MCF7 breast, 86.3%. The growth in the test on HCT-116 colon is 100%; in the test with KM12 colon, 111%.

On to `CC(=O)O[C@H]1CC[C@H]2[C@@H]3CC[C@H]4CC=C(C)C[C@]4(C)[C@H]3CC[C@]12C`, for which the growth in the test on NCI-H23 lung is 104%; with NCI-H460 lung it was 113%; in the test on 786-0 renal it was 100%; with DU-145 prostate, 106%; in the test with MDA-MB-231 breast, 109%; in the test on SF-268 CNS it was 100%. In addition, the growth in the test on SF-539 CNS was 96.2%; in the test with M14 melanoma, 101%; in the test on SNB-75 CNS, 110%; in the test with PC-3 prostate, 99.3%; in the test on UACC-62 melanoma it was 98.5%; with SK-MEL-28 melanoma, 112%. For the same molecule, the growth with ACHN renal was 96.5%; with OVCAR-5 ovarian, 92.1%; with OVCAR-3 ovarian it was 102%; with NCI/ADR-RES ovarian, 109%; in the test with SW-620 colon, 109%; in the test with MCF7 breast, 100%. Also, the growth in the test on HCT-116 colon and in the test on KM12 colon was 103% throughout.
